Pf growth 48h = P. falciparum growth inhibition at 48 hours (one generation); P. falciparum luciferase growth in erythrocytes, 48 h; Potency, µM (series often up to 28.7 µM), without a hit: at the top dose activity change, negative = inhibition, most hits filed as inhibitors; actives 5.9% (n = 310,000); note: % is set by controls: 0 for no effect and ±100 for the full control effect
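Luciferase-expressing parasites in RBCs, 2% Hct / 0.1% parasitemia final; RPMI 1640 + 0.5% Albumax; 37 C, 5% CO2, one generation; luminescence read-out, lower signal = inhibition.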
SARS PLP yeast = blocks SARS-CoV papain-like protease in a yeast assay. S. cerevisiae expressing SARS-CoV PLpro, growth rescue. Potency, µM (series often up to 32.9 µM), for the others: top-dose activity, positive = growth rescue, most hits filed as activators. actives 0.19% (n = 330,000). AID 485353; calls by dose curve; note: 0% is about no effect; nearly all actives have a fitted effect of over 55% in size
NS1 inh = blocks influenza NS1 protein function | Potency, µM (highest dose often 46.1 µM), for the others: at the top dose activity, positive = more growth | actives 0.4% (n = 270,000) | AID 2326; calls by dose curve; note: actives are rising curves; nearly all actives have a fitted effect of over 50% in size
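OD600 was taken as the measure of yeast growth restored by compound in an NS1-expressing S. cerevisiae strain. Cells had been washed out of glucose medium and diluted 1:100 into galactose -URA medium, pH 6.0.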
Pf growth 96h = inhibits malaria parasite growth, 96 h; P. falciparum luciferase reporter growth, 96 h; actives 6.9% (n = 320,000); Potency, µM (series often up to 28.7 µM), for the others: top-dose activity change, negative = inhibition, most hits filed as inhibitors; note: % is set by controls: 0 for no effect and ±100 for the full control effect
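Two-generation exposure (96 h) targets delayed-death phenotype. Reporter parasites carrying integrated firefly luciferase, in red cells at 2% hematocrit and 0.05% parasitemia final, kept at 37 C, 5% CO2; luminescence loss indicates inhibition.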
AMA1 RON2 block = disrupts binding of P. falciparum AMA1 to RON2; Potency, µM (top dose mostly 58.2 µM), for the others: top-dose activity change, negative = inhibition, actives largely listed as inhibitors; AlphaScreen AMA1-biotinylated RON2 peptide binding; actives 0.2% (n = 360,000); AID 720542;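 note: 0% = vehicle wells and -100% = peptide control; nearly all actives have a fitted effect of over 45% in size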
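AMA1 (3D7) with his tag at 25 nM final met compounds first, then biotinylated RON2 peptide at 25 nM; detection used donor plus acceptor beads, 10 µg/mL apiece, read by AlphaScreen after 30 min at room temperature.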
HCV inhibitor = HCV inhibition; Huh7.5.1 HCVcc-Cre infection, luciferase reporter, 44 h; actives 3.4% (n = 340,000); Potency, µM (titrated, usually from 41.8 µM), without a hit: at the highest dose activity change, negative = inhibition, hits mostly inhibitors; note: % is set by controls: 0 for no effect and ±100 for the full control effect
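Infectious HCVcc-Cre (~0.5 moi) was added to cells just after compound, with cells seeded 4 h earlier at 1,000 per well. Luciferase activity after 44 h culture reported infection; substrate was incubated 15 min at room temperature before reading.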
* hit, by the source's call; i = inactive; ? = inconclusive; . = not tested or not shown; [ ] = dose if it differs, or a comment. Most compounds without a hit are left out; they make up all but 12% or so of the library. Unless noted, calls come from the whole dose curve; as a rule, active = well fitted curve in the direction sought with a large enough effect; inconclusive = small, poorly fitted or top-dose-only effect, or another doubt; inactive = no such curve, though single readings can be large; an effect the other way counts as inactive or inconclusive. Potency is the fitted concentration of half-maximal effect.

SMILES | Pf growth 48h | SARS PLP yeast | NS1 inh | Pf growth 96h | AMA1 RON2 block | HCV inhibitor
CCN(c1ccccc1)S(=O)(=O)c1ccc(OC)c(NC(=O)Cc2ccc(OC)c(OC)c2)c1 | ? | 1% | . | ? | -10% | 6.3µM*
COc1ccc(C(=O)N[C@H](C(=O)Nc2sccc2C(N)=O)C(C)C)cc1 | -23% | 1% | 0% | 13% | 17% | -26%
Cc1ccc(OC[C@H](O)[C@H](C)NC(C)C)c2c1CCC2 | 9.3µM* | . | . | ? | -3% | -28%
CCOC(=O)/C(=C(/C)N)C1CC(=O)NC1=O (centres undefined) | . | . | . | . | 15% | .
Oc1c(Br)cc(/C=N/Nc2ccc(Cl)nn2)cc1Br | 0.52µM* | -8% | -29% | 1µM* | 25% | 37%
O=C(CSCc1cccc(F)c1)NCc1ccccc1 | 302% | 1% | . | 2.1µM* | 42% | 18%
C=CCNC(=O)CC(=O)N/N=C/c1cccs1 | 1% | 1% | 1% | ? | 0% | 0%
COc1cccc(N2C(=O)CC(Nc3ccc(N4CCOCC4)cc3)C2=O)c1 (centres undefined) | 23% | -3% | 9% | 29% | -8% | 18%
Cc1ccc(-c2csc3nnc(SCC(=O)NCc4ccc5c(c4)OCO5)n23)cc1 | ? | -1% | -18% | . | -10% | 6.3µM*
C=CC[C@@H](CC(=O)OC(C)(C)C)C(=O)OC[C@H]1CCCN1C(=O)[C@@H](CC=C)CC(=O)N(CCO)Cc1ccccc1 | . | 9% | . | . | 23% | -14%
COc1ccc([N+](=O)[O-])cc1NC1C2CC3CC(C2)CC1C3 (centres undefined) | 8% | 1% | -5% | 0.52µM* | -2% | -14%
Cc1ccccc1C(=O)NC1CCN(Cc2nnnn2C2CCCC2)CC1 | -9% | 15% | 1% | 6.6µM* | 38% | 7%
C[C@@]12C[C@H](O)C3[C@H](CCC4=CC(=O)CC[C@]43C)[C@H]1CC[C@@H]2c1csc(N)n1 (some centres undefined) | . | . | -11% | . | . | .
CCCSc1ccc([C@@H]2[C@H]3C(=O)N(CC)C(=O)[C@H]3[C@]3(C(=O)OC)CCCCN23)cc1 | 13µM* | -2% | . | 7.4µM* | -14% | 2%
CC(=O)N1CCN(C2=Nc3cccc4cccc2c34)CC1 | . | 0% | -3% | . | -2% | 11µM*
Cn1c(N2CCN(S(=O)(=O)c3ccc(Cl)cc3)CC2)nc2ccccc21 | -17% | -1% | -5% | 56% | -1% | -27%
O=c1[nH]c(-c2ccccc2)nn1-c1ccc(Br)cc1Br | 53% | 8% | 8% | -17% | 11% | 10%
COc1ccc(-c2nc(CN(C)C(C)c3ccon3)c(C)o2)c(C)c1C (centres undefined) | ? | 3% | 0% | 22% | -18% | 10µM*
COc1ccc(NC(=O)c2ccccc2)cc1NS(=O)(=O)c1ccc(F)cc1 | 3% | -4% | 3% | -19% | 1% | 4%
O=Cc1sc(N2CCOCC2)nc1-c1ccccc1 | 0% | 0% | -2% | 49%[5.75 µM] | . | .
C[C@H]1CN([C@@H](C)CO)C(=O)c2cc(C#CCC3CCCC3)cnc2O[C@@H]1CN(C)C(=O)CC1CC1 | . | . | . | . | -21% | .
CC(NC(N)=O)C(=O)Nc1ccc(Cl)c(S(=O)(=O)Nc2ccc(Br)cc2)c1 (centres undefined) | 6% | 1% | . | -3% | -7% | 9%
CCOC(=O)N=Nc1c2ccccc2c2nc3no[nH]c3nc12 | 1µM* | -33% | . | 19% | 7% | 0.56µM*
Brc1ccc2ncnc(Nc3cccc4ccccc34)c2c1 | ? | -28% | -128% | 13µM* | -6% | ?
CCNC(=O)CC1C(=O)N(c2ccc(F)cc2)C(=S)N1CCc1ccncc1 (centres undefined) | 13µM* | -6% | . | ? | 32µM* | 4%
SMILES | Pf growth 48h | SARS PLP yeast | NS1 inh | Pf growth 96h | AMA1 RON2 block | HCV inhibitor
CC(C)CC(=O)NCC(C)NC(=O)CC(C)C (centres undefined) | 13% | 0% | 1% | 15µM* | 27% | 1%
CCN(CC)S(=O)(=O)c1cccc(C(=O)NCC2CCCO2)c1 (centres undefined) | . | 5% | 1% | -28% | 3% | 11%
O=C(/C=C/c1ccco1)Nc1ccc(C(=O)N2CCOCC2)cc1 | 2% | -12% | 9% | 9.3µM* | 1%[11.6 µM] | 7%
CC[C@]12c3[nH]c4ccc(OC)cc4c3CCN1C(=O)C(CC(=O)NCCCN(C)C)C[C@@H]2C(=O)N1CCN(C(=O)c2ccco2)CC1 (some centres undefined) | . | 18% | . | . | -2% | -2%
CN(C)CCn1cnc2c(c1=N)C(c1ccccc1)c1ccc3ccccc3c1O2 (centres undefined) | 5.2µM* | 1% | 2% | 5.2µM* | -12% | 13µM*
Cc1[nH]n(C(N)=S)c(=O)c1N=Nc1cccc(C(F)(F)F)c1 | 1.3µM* | 0% | -2% | ? | 117% | -24%
O=C(CSc1nnc(CNC(=O)c2c(F)cccc2Cl)o1)c1ccccc1 | -7% | -24% | 7% | 9.3µM* | 12% | -11%
COc1ccc(N2CCN(C(c3ccc4ncccc4c3)c3nnnn3C(C)C)CC2)cc1 (centres undefined) | -26% | -5% | -31% | -16% | -7% | -6%
CC1Cc2ccccc2N1c1ncnc2c1nnn2Cc1ccccc1 (centres undefined) | -6% | -1% | -21% | -19% | 14% | 11µM*
COc1ccc2c(c1)C(C)=CC(C)(C)N2S(=O)(=O)c1ccc(Br)cc1 | 9.3µM* | -4% | -4% | -11% | 9% | ?
O=C1Nc2ccccc2Nc2ccc([N+](=O)[O-])cc21 | -30% | 1% | 1% | -1% | 2% | 4%
Cn1cccc1C(=O)Nc1nc(-c2ccccn2)cs1 | ? | -39% | -109% | 15µM* | -9% | 14µM*
CCC1CCC/C1=N\NC(=O)c1ccccc1C (centres undefined) | . | . | . | . | 57% | 25%
O=C(Cc1cccc(F)c1)N1CCCC(CO)(Cc2ccc(F)cc2F)C1 (centres undefined) | -2% | -1% | -4% | -4% | -10% | 0%
CCCCCC(CC(=O)NO)C(=O)NC(C(=O)N1CCCC1CO)C(C)C (centres undefined) | 3.3µM* | . | . | 2.9µM* | 25% | ?
CCC(C)(C)n1nnnc1CN1CCC(NC(=O)c2ccc(Br)cc2)CC1 | ? | 24% | -22% | 4.1µM* | -3% | ?
O=c1c2ccccc2nc(/C=C/c2c[nH]c3ccccc23)n1CCO | ? | 0% | -2% | 20% | 8% | ?
COc1ccc([N+](=O)[O-])cc1NC(=O)C1CCCCC1C(=O)O (centres undefined) | 21% | -4% | 1% | -2% | -12% | 16%
Cc1ccc(/C=N/NC(=O)c2nn(C)cc2Cl)cc1 | 197% | -4% | -8% | 122% | 10% | 13%
O=C1NCCN/C1=C\C(=O)c1cccc(Br)c1 | 63% | -4% | -45% | 171% | -4% | -10%

Compound activity: PubChem, National Center for Advancing Translational Sciences (NCATS)
